Results on 61 compounds are retold here after PubChem BioAssay AID1220 (Sanford-Burnham Center for Chemical Genomics, 2008).

A word on the inhibition: it is the drop in the measured response relative to a control, in per cent.

About 1,300 (0.68%) of roughly 190,000 compounds were called active. Only a selection was taken, and actives are over-represented in it overall. A number with no mark means an inactive call. No stated cut-off is given here; in the data, active means inhibition above about 50%; inactive means the rest.

In this test the target is Mannose-6-phosphate isomerase (Homo sapiens) (UniProt P34949). Nature of the test: human PMI inhibitors, high substrate, primary screen, biochemical, fluorescence intensity, high mannose 6-phosphate (AID 1220). Particulars: recombinant PMI enzyme, coupled fluorescence intensity; at 20 µM; active compounds read high.
Chain of Mannose-6-phosphate isomerase (Homo sapiens) (P34949 whole entry, looked up): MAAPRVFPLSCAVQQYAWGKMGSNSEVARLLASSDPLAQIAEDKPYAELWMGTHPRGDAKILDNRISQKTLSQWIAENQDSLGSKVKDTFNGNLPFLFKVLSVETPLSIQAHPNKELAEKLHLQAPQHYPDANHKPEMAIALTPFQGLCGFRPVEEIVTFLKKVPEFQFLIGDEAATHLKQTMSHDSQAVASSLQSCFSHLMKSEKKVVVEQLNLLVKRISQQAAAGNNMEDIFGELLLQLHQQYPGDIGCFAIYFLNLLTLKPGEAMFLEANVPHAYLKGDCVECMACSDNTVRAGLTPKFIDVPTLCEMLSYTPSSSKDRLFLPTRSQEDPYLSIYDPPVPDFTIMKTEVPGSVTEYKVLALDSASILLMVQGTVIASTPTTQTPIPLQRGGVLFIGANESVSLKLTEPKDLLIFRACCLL
Consider `CC(C)C(=O)NC(c1ccco1)c1ccc2cccnc2c1O` (stereo unspecified), for which the inhibition is 37.8%.

With `Cc1ccc(C2=NN(CC(=O)NCc3cccs3)C(=O)CC2)cc1`, the inhibition was 3.3%.

With `COc1cc(/C=N/NC(=O)[C@H](Cc2c[nH]c3ccccc23)NC(=O)OCC(C)C)cc([N+](=O)[O-])c1O`, the inhibition is 14.5%.

Regarding `Cc1ccccc1Nc1ncnc(N)n1`, the inhibition is -3.4%.

`O=C(/C=C/c1ccc(-c2ccccc2[N+](=O)[O-])o1)c1ccc(F)cc1`: the inhibition is 34.1%.

As to `O=C(/C=C/c1ccc(-c2ccccc2[N+](=O)[O-])o1)c1ccccc1`, the inhibition was 47.3%.

Regarding `COCCCNC(=O)CCCCCNS(=O)(=O)c1ccc(Br)cc1`, the inhibition is -6.2%.

Consider `O=S(=O)(O/N=C1\CCCc2ccccc21)c1ccc(Cl)cc1`, for which the inhibition is -28.3%.

For `O=C(Nc1ccc([N+](=O)[O-])cc1)C1C(c2ccccc2)=C1c1ccccc1`, the inhibition was 1.6%.

`CCC(C)(C(=O)NC1CCCCC1)N(C(=O)C1CCC(=O)N1)c1ccc(C)cc1` (stereo unspecified): the inhibition is -0.7%.

For `CC(=O)Nc1cc(Cl)ccc1OS(=O)(=O)c1ccc(C)cc1`, the inhibition is 6.5%.

In the case of `Cc1c(/C=N\NC(=O)c2ccc(F)cc2)cnn1C`, the inhibition was 9.7%.

Turning to `Cc1ccsc1C1C(C#N)=C(N)N(N(C)C)C2=C1C(=O)CCC2` (stereo unspecified), the inhibition was 15.7%.

For the compound `Nc1ccc(Br)cc1C(=O)O`, the inhibition is 1.2%.

Turning to `COc1ccc(Nc2n[nH]c(N)c2C(N)=O)cc1`, the inhibition was 1.4%.

Regarding `Cc1ccccc1-c1nc(CN(Cc2c(C)nn(C)c2C)C2CC2)c(C)o1`, the inhibition was 5.6%.

With `COc1cccc(CN2CCNC(=O)C2CC(=O)NCc2cn3ccccc3n2)c1OC` (stereo unspecified), the inhibition is 7.8%.

On to `Oc1ccc2ccccc2c1C=Nc1ccccc1-c1nc2ccccc2[nH]1`, for which the inhibition is 22.9%.

For the compound `CC(C)N1CCN(Cc2ccoc2)CC1CCO` (stereo unspecified), the inhibition was -6.7%.

For `CCOC(=O)c1ccc(CC(=O)c2ccc(O)cc2O)o1`, the inhibition was -31.2%.

`COc1ccc(/C=N\n2nnc3ccccc32)cc1`: the inhibition was -4.2%.

Regarding `O=C(NCc1ccc(Cl)cc1)C(=O)NCC(c1cccnc1)N1CCN(c2ccc(F)cc2)CC1` (stereo unspecified), the inhibition was 2.5%.

For the compound `CC(=O)Nc1ccc(NC2=C/C(=N/S(=O)(=O)c3cccs3)c3ccccc3C2=O)cc1`, the inhibition is 54.1% (active).

In the case of `Nc1nc(-c2ccccc2)c(-c2ccccc2)s1`, the inhibition was -7.6%.

Regarding `Cc1ccc(C(=O)Nc2ccc(C(=O)N/N=C/c3c[nH]c4ccccc34)cc2)cc1`, the inhibition was 11.4%.

Turning to `Cc1cc(NC(=O)CN2C(=O)/C(=C/c3cccc(Br)c3)SC2=S)no1`, the inhibition was -9.8%.

Regarding `NC(=O)c1cccc(N=Cc2cc(Cl)cc(Cl)c2O)c1`, the inhibition is 55.3% (active).

Turning to `Cc1cc(C)n(C(=O)CSc2nnc(SCC(=O)n3nc(C)cc3C)s2)n1`, the inhibition is -11.7%.

Take `O=C(C[n+]1ccc(-c2cc(C(=O)Nc3cccc(C(F)(F)F)c3)c3ccccc3n2)cc1)c1cccc([N+](=O)[O-])c1`: the inhibition is -6.2%.

Consider `Cc1nn(Cc2ccccc2)c(C)c1NC(=O)CCCn1nc(C)c([N+](=O)[O-])c1C`, for which the inhibition was -2.1%.

Turning to `O=C1NC(c2ccccc2)=C(c2nc3ccccc3s2)C(c2ccccc2)N1` (stereo unspecified), the inhibition is 14.1%.

With `Cc1ccc(OCC(O)CN2CCN(CC(O)COC(C)C)CC2)c(C(C)(C)C)c1` (stereo unspecified), the inhibition was -2.3%.

With `CC(=O)Nc1cccc(NC(=S)Nc2ccc(F)cc2F)c1`, the inhibition was 55.8% (active).

`O=C(COC(=O)c1cc(=O)c2ccccc2o1)NC1CCCC1`: the inhibition was 30.5%.

`O=C(N=Nc1ccc(NOC(=O)c2ccccc2Br)cc1)c1ccccc1O`: the inhibition was 65.2% (active).

For the compound `Cc1cccc(C)c1NS(=O)(=O)c1ccc2c(c1)C(=O)c1ccccc1C2=O`, the inhibition was 21%.

Turning to `COc1ccccc1N/C=C1/Sc2cc(Cl)ccc2NC1=O`, the inhibition was 3%.

Turning to `Cc1ccc(S(=O)(=O)NNC(=O)c2sccc2-n2cccc2)cc1`, the inhibition is -2.5%.

`COc1ccccc1NC(=O)Nc1nc(C(C)(C)C)cs1`: the inhibition was 56.3% (active).

For `Cn1c(Cc2ccccc2)nnc1SCC(=O)N1CCOCC1`, the inhibition is -5.3%.

In the case of `Cc1noc(C)c1S(=O)(=O)N1CCC(C(=O)NCCN2CCC(C)CC2)CC1`, the inhibition was 7.6%.

On to `CN(c1ccccc1)S(=O)(=O)c1ccc(Cl)c(C(=O)Nc2ccc(-c3nc4ccccc4[nH]3)cc2)c1`, for which the inhibition was 3.8%.

Consider `O=C(COC(=O)c1cc2c(s1)CCCC2)Nc1ccc(Cl)cn1`, for which the inhibition was 4.6%.

For the compound `COc1ccc(C2C(C#N)=C(N)OC3=C2C(=O)CCC3)cc1OC` (stereo unspecified), the inhibition was -4%.

Regarding `CN(C1=C(NC(=O)c2ccc(Cl)cc2)C(=O)c2ccccc2C1=O)c1ccccc1`, the inhibition was 25.2%.

On to `COc1ccc(C(=O)N(CN2CCCC2=O)c2ccccc2OC)cc1OC`, for which the inhibition was 18.2%.

In the case of `CC(O)CNCc1ccc(-c2ccccc2)cc1` (stereo unspecified), the inhibition is 0.1%.

Take `Cc1ccc(C2CC(=O)N3CN(c4ccc(Br)cc4)CSC3=C2C#N)o1` (stereo unspecified): the inhibition was -40.7%.

Take `O=C(c1cnc2n(c1=O)CCS2)N(c1ccccc1)C1CCCCC1`: the inhibition was -10.4%.

Take `COCCNC(=O)NC(=O)CN1CCCc2ccccc21`: the inhibition is 6.7%.

As for `CCCc1ccc(O)c(N=Cc2cc(Br)cc(OCC)c2O)c1`, the inhibition is 53.1% (active).

For the compound `COc1ccc2ccccc2c1C1CC(=O)N2CN(C)CSC2=C1C#N` (stereo unspecified), the inhibition was 68.7% (active).

With `Cc1cc(C)nc(-n2cc(C(=O)c3cc(F)ccc3O)cn2)n1`, the inhibition was 52.4% (active).

As to `CC(=O)N1C(C)(C)CC(=NOS(=O)(=O)c2ccccc2)CC1(C)C`, the inhibition is -21.1%.

With `CC(C)c1ccc(OCC(=O)NCCO)cc1`, the inhibition was 55.1% (active).

As for `CCOc1ccc(NC(=O)C2CCN(C(=O)NC3CCCCC3)CC2)cc1`, the inhibition is -11.9%.

Take `Cc1ccc(Cl)cc1N1CCN(C(=O)CCC(=O)O)CC1`: the inhibition was -5.1%.

Turning to `CCOc1cc(/C=C2/C(=O)N(c3ccccc3)N=C2C)ccc1OC(=O)c1cccs1`, the inhibition was 17%.

Regarding `COc1ccc(-c2oc3ncnc(N)c3c2-c2ccccc2)cc1`, the inhibition was 5.7%.

On to `CCN(CC)c1cc(C)c2cc(NC(=O)c3ccc(Br)o3)ccc2n1`, for which the inhibition is 70.4% (active).

Regarding `Cc1ncc(S(=O)(=O)c2ccccc2)c(-c2ccccc2)n1`, the inhibition is -4.6%.
